A short description of assay [1]: qHTS of pediatric cancer cell lines to identify multiple opportunities for drug repurposing: Primary screen for RD cells (AID 1347104). Also: nearly all actives have a fitted effect of over 55% in size. Also: potency is read from the fitted curve at half-maximal effect. The procedure, abridged: (§1)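 Quantitative HTS format: each compound titrated (MIPE 11 points from 0.78 nM, NPC 8 points from 0.59 nM) onto cells plated 5 hours earlier. After 48 h at 37 degrees C, CellTiter-Glo luminescence was recorded.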

Assay [2] in a line: qHTS of pediatric cancer cell lines to identify multiple opportunities for drug repurposing: Primary screen for control Hh wild type fibroblast cells (AID 1347106). Also: nearly all actives have a fitted effect of over 55% in size. Also: potency is read from the fitted curve at half-maximal effect. The procedure, abridged:
(§2)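 Viability after 48 h compound treatment at 37C, 500-1,000 cells/well, read as ATP luminescence with CellTiter-Glo. Primary screens used 11-point (MIPE, 0.78 nM-46 µM) or 8-point (NPC, 0.59 nM-46 µM) final concentrations; follow-up screens used 11-point dilutions.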
(In general: In qHTS, concentration-response curves come from the screen itself.)

A short description of assay [3]: qHTS of pediatric cancer cell lines to identify multiple opportunities for drug repurposing: Primary screen for Rh30 cells (AID 1347107). Also: nearly all actives have a fitted effect of over 75% in size. Also: potency is read from the fitted curve at half-maximal effect. The procedure, abridged:
as §2

A short description of assay [4]: qHTS of pediatric cancer cell lines to identify multiple opportunities for drug repurposing: Primary screen for Rh41 cells (AID 1347108). Also: nearly all actives have a fitted effect of over 70% in size. Also: potency is read from the fitted curve at half-maximal effect. In a few lines: as §1
Assay [5] in a line: qHTS of pediatric cancer cell lines to identify multiple opportunities for drug repurposing: Confirmatory screen for NB1643 cells (AID 1347109). Also: nearly all actives have a fitted effect of over 45% in size. Also: potency is read from the fitted curve at half-maximal effect. The procedure, abridged:
as §2

Assay [6] can be described thus: qHTS of pediatric cancer cell lines to identify multiple opportunities for drug repurposing: Confirmatory screen for A673 cells (AID 1347110). Also: nearly all actives have a fitted effect of over 65% in size. Also: potency is read from the fitted curve at half-maximal effect. In a few lines: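 Concentration-response curves came straight from titrations: 11 points (0.78 nM to 46 µM) for MIPE and several concentrations (0.59 nM to 46 µM) for NPC in primary, 11 points in follow-up. Readout: ATP luminescence at 48 h.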

Assay [7] in a line: qHTS of pediatric cancer cell lines to identify multiple opportunities for drug repurposing: Confirmatory screen for SK-N-MC cells (AID 1347111).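 Also: cells exposed to compound for 48 h before the readout; nearly all actives have a fitted effect of over 70% in size.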 Also: potency is read from the fitted curve at half-maximal effect. The procedure, abridged:
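SK-N-MC cells at 500-1,000 cells/well in growth media were pre-incubated 5 h, then exposed to compounds at 11-point dilutions for 48 h at 37 degrees C, 5% CO2. Viability was read as CellTiter-Glo luminescence.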

Assay [8] in a line: qHTS of pediatric cancer cell lines to identify multiple opportunities for drug repurposing: Confirmatory screen for BT-12 cells (AID 1347112). Also: nearly all actives have a fitted effect of over 55% in size. Also: potency is read from the fitted curve at half-maximal effect. In a few lines:
as §2

The nature of assay [9]: qHTS of pediatric cancer cell lines to identify multiple opportunities for drug repurposing: Confirmatory screen for DAOY cells (AID 1347114). Also: nearly all actives have a fitted effect of over 65% in size. Also: potency is read from the fitted curve at half-maximal effect. The procedure, abridged:
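Viability measured as metabolically active cells via CellTiter-Glo luminescence following 48 hours of compound exposure, 11-point dilutions in confirmatory testing. 500-1,000 cells/well plated 5 hours before dosing; controls were DMSO and 2.3 µM bortezomib.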

Assay [10] is described as follows: qHTS of pediatric cancer cell lines to identify multiple opportunities for drug repurposing: Primary screen for MG 63 (6-TG R) cells (AID 1347105). Also: nearly all actives have a fitted effect of over 50% in size. The procedure, abridged:
as §1

Results filed as inconclusive are left out. The source made the active and inactive calls. Calls follow the shape of the dose curve; as a rule, active = well fitted curve in the direction sought with a large enough effect; inconclusive = small, poorly fitted or top-dose-only effect, or another doubt; inactive = no such curve, though single readings can be large; an effect the other way counts as inactive or inconclusive.

On to `CN[C@@H](C)[C@H](O)c1ccccc1`, for which the Potency result in assay [1], in [2], in [3] and in [4] was “inactive” in each case.
Regarding `CC(C)(O)C=CC(=O)[C@](C)(O)[C@H]1[C@H](O)C[C@]2(C)[C@@H]3CC=C4[C@@H](C=C(O)C(=O)C4(C)C)[C@]3(C)C(=O)C[C@@]12C`, the Potency in [1] is 166 nM (active); in assay [3] it was 8.33 µM (active); in assay [4], 0.469 µM (active); in [5], 0.117 µM (active); in [6], 5.22 µM (active); in [7] it was 0.147 µM (active). The Potency was 1.31 µM (active) in [8] and 165 nM (active) in assay [9].
As to `CC1=NN=C(c2ccc(N)cc2)c2cc3c(cc2C1)OCO3`, the Potency result in assay [1], in [2], in assay [3] and in assay [4] was “inactive” in each case.
On to `CC(Cc1ccc(O)cc1)NCC(O)c1cc(O)cc(O)c1` (configuration not stated), for which the Potency result in assay [1], in assay [2], in assay [3] and in assay [4] was “inactive” each time.
For the molecule `CCc1c(C(=O)C(N)=O)c2c(OCC(=O)O)cccc2n1Cc1ccccc1`, the Potency result in assay [1], in assay [2], in [3] and in assay [4] was “inactive” throughout.
As to `CO[C@H]1CCC(O[C@H]2C[C@H]([C@]3(C)CC[C@]4(C[C@H](O)[C@@H](C)[C@@H]([C@@H](C)C=C(C)C(=O)[C@H](C)C[C@H](C)C(=O)O)O4)O3)O[C@]3(O[C@@H]([C@H]4O[C@@](O)(CO)[C@H](C)C[C@H]4C)C[C@H]3C)[C@H]2C)O[C@H]1C` (some centres not stated), the Potency is 1870 nM (active) in assay [1]; 3.72 µM (active) in assay [3]; 1.87 µM (active) in assay [4]; 2.93 µM (active) in assay [5]; 1.85 µM (active) in [6]; 2.93 µM (active) in assay [8]. The Potency in [9] was 20800 nM (active).
Regarding `CCN1C[C@]2(OC(=O)c3ccccc3NC(C)=O)CC[C@H](OC)[C@@]34[C@H]5CC6[C@@H](OC)C[C@](O)(C(C[C@@H]23)[C@@H]14)[C@@]5(O)[C@@H]6OC`, the Potency result in assay [1], in [3] and in assay [4] was “inactive” each time.
Regarding `O=S(=O)(F)Cc1ccccc1`, the Potency result in assay [1], in assay [3] and in assay [4] was “inactive” in each case.
`C[C@@H]1CC[C@@]2(OC1)O[C@H]1C[C@H]3[C@@H]4CC=C5C[C@@H](O[C@@H]6O[C@H](CO)[C@@H](O[C@@H]7O[C@@H](C)[C@H](O)[C@@H](O)[C@@H]7O)[C@H](O)[C@@H]6O[C@@H]6O[C@@H](C)[C@H](O)[C@@H](O)[C@@H]6O)CC[C@]5(C)[C@@H]4CC[C@]3(C)[C@@H]1[C@H]2C`: the Potency in assay [1] is 5900 nM (active); in [3], 11.8 µM (active); in assay [4], 14.8 µM (active); in [5], 4.14 µM (active); in assay [6], 6.57 µM (active); in [7], 2.33 µM (active). The Potency in assay [8] is 9.27 µM (active). Also, the Potency entry in [2] was “inactive”.
For the molecule `COC1=CC(C)=C[C@@H](C)[C@@H](O)[C@@H](C)CC(C)=CC=C[C@H](OC)[C@H]([C@@H](C)[C@@H](O)[C@H](C)[C@@]2(O)C[C@@H](O)[C@H](C)[C@@H](C(C)C)O2)OC1=O`, the Potency in assay [1] was 1 nM (active); in assay [2], 41.8 nM (active); in [4], 16.6 µM (active). For the same molecule, the Potency result in assay [6] and in assay [9] was “inactive” in each case.
As to `Cc1c(C(=O)Nc2cccc(C(F)(F)F)c2)cc(-c2ccccc2)n1CCCN1CCOCC1`, the Potency in assay [1] is 18700 nM (active); in assay [5], 42.7 µM (active); in assay [7], 26.9 µM (active); in assay [9], 38000 nM (active).
For `CC=C(C)C(=O)O[C@H]1C(C)=C2[C@@H]3OC(=O)[C@@](C)(O)[C@@]3(O)[C@@H](OC(=O)CCC)C[C@](C)(OC(C)=O)[C@@H]2[C@@H]1OC(=O)CCCCCCC`, the figures for the Potency in [1], in [3] and in [4] were 20.9 nM (active), 1.32 µM (active) and 0.209 µM (active), respectively. Further, the Potency result in assay [5], in assay [6], in assay [7] and in [9] was “inactive” in each case.
`CCCCCCCCc1ccc(O)cc1`: the Potency result in assay [1], in assay [3] and in [4] was “inactive” each time.
Turning to `CC[N+]1(CCOC(=O)C(O)(c2ccccc2)c2ccccc2)CCCCC1`, the Potency result in assay [1], in assay [3] and in [4] was “inactive” each time.
As to `C[C@@]12OC(=O)[C@]1([C@@H](O)[C@@H]1C=CCCC1)NC(=O)[C@H]2CCCl`, the Potency in assay [1] was 52.6 nM (active); in assay [2] it was 93.5 nM (active); in assay [3], 5.9 µM (active); in assay [4] it was 0.059 µM (active); in [5] it was 1.04 µM (active); in assay [6], 0.585 µM (active). Also, the Potency in assay [8] is 2.93 µM (active); in assay [9], 657 nM (active).
For the molecule `CC(C)[C@H]1C(=O)N[C@H](CO)Cc2c[nH]c3cccc(c23)N1C`, the Potency entry in [1], in [3] and in [4] was “inactive” throughout.
For `CC(=Cc1csc(C)n1)[C@@H]1C[C@H]2O[C@@H]2CCC[C@H](C)[C@@H](O)[C@@H](C)C(=O)C(C)(C)[C@@H](O)CC(=O)O1`, the Potency entry in [2] and in assay [3] was “inactive” each time. The results for the Potency in assay [6], in assay [7] and in assay [9] were 0.0185 µM (active), 0.0208 µM (active) and 13.1 nM (active), respectively.
In the case of `O=C(N[C@@H](COc1ccc2[nH]c(=O)[nH]c2c1)c1ccccc1)c1cccn(Cc2ccc(F)c(F)c2)c1=O`, the Potency result in [3] was “inactive”.
For `COc1ccc2c(c1)CN(C)CC2c1ccc(Cl)c(Cl)c1` (configuration not stated), the Potency entry in assay [2], in assay [3], in [4] and in assay [8] was “inactive” in each case. In addition, the Potency in assay [7] is 6.57 µM (active).
In the case of `O=S(=O)(CC1CS1)c1ccc(Oc2ccccc2)cc1` (configuration not stated), in assay [2], the Potency result was “inactive”. In addition, the Potency in assay [4] is 18.7 µM (active).
`CCN(CC)C(=O)c1ccc(C2=CC3(CCNCC3)Oc3cccc(O)c32)cc1`: the Potency result in [2], in [3] and in assay [4] was “inactive” throughout.
As for `COC(=O)[C@@H](N)CCCN=C(N)N[N+](=O)[O-]`, the Potency result in assay [10], in assay [3] and in assay [4] was “inactive” each time.

The record behind these values is PubChem BioAssay (NCATS).
